From PubChem BioAssay AID2685 (National Center for Advancing Translational Sciences (NCATS), 2010)
Among all 320,000 compounds or so, about 2,100 (0.66%) were called active. Inconclusive results (about 53%) are left out. The call rests on the fitted dose curve; in most records, active means well fitted inhibition curve with a large enough effect in the signal ratio, with a control signal flat (not every such curve was filed as active); inconclusive means small, poorly fitted or top-dose-only effect, or effect the other way, or a change in a side signal; inactive means flat fitted curve, though single readings scatter; the % refers to the signal ratio. Many of the other results were omitted from the sample, so actives are more common in it than they were.

Experiment: qHTS Assay for Lipid Storage Modulators in Drosophila S3 Cells;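 on cell number change: cells counted by Cell Tracker Red CMTPX staining in the red channel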
Conditions: BODIPY lipid droplet fluorescence, 18-24 h, cells fed with added oleic acid; cell number change: measured here: cell count max response; series mostly up to 46.1 µM
Outline: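 Drosophila S3 cells got compounds at several concentrations plus oleic acid (400 uM solution). Laser-scanning cytometry with 488 nm excitation read lipid droplets at 500-530 nm and cells at 575-640 nm. Percent activity was relative to 20 uM Triacsin C.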
Potency means the concentration at half of the fitted maximal effect.

Compound	Potency	cell number change [%]
Cc1cc(=O)[nH]c(SCC(=O)c2ccc3c(c2)NC(=O)CO3)n1	inactive	4.71
S=C(NC1CC1)N1CCCc2ccccc21	inactive	
CCc1ccc(-c2cc(C)no2)cc1S(=O)(=O)N1CCOc2ccccc21	16.4 µM (active)	-0.472
Cc1cccc(NC(=O)CCC(=O)N2CCOCC2)n1	inactive	-0.208
Nc1nonc1-n1nnc(C(=O)N/N=C/c2ccc(OCc3ccccc3)cc2)c1CN1CCCCC1	inactive	
COc1ccccc1N1CCN(C(=O)C(=O)c2cn(CC(=O)N3CCCCCC3)c3ccccc23)CC1	11.6 µM (active)	-23.8
COc1ccccc1-c1nnc(SCC(=O)Nc2ccc(S(N)(=O)=O)cc2)n1N	inactive	6.66
O=C(NC(NC(=S)Nc1ccc(Cl)cc1Cl)C(Cl)(Cl)Cl)c1cccc([N+](=O)[O-])c1 (stereo not drawn)	inactive	12.3
O=C(Nc1cccc(S(=O)(=O)N2CCCC2)c1)c1cccc(S(=O)(=O)N2CCOCC2)c1	1.84 µM (active)	-9.73
Cc1nnc2n1CCCCC2	inactive	4.65
CC(=O)NC(c1ccco1)c1cc(F)c2cccnc2c1O (stereo not drawn)	inactive	-4.72
O=C(NCCO)C1(c2ccc(Cl)cc2)CCCC1	20.6 µM (active)	-14.3
CCN(CC)C(=O)CSc1nc(N)c(C#N)c(-c2cccs2)c1C#N	inactive	-4.19
COc1cc(C)c(Cl)cc1S(=O)(=O)NCc1ccncc1	inactive	-7.29
Cc1oc2c(c1C(=O)NC(Cc1c[nH]c3ccccc13)C(=O)O)CCCC2 (stereo not drawn)	inactive	18
N#CC(c1ccc(F)cc1)c1ccc(C(=O)c2ccccc2)cc1 (stereo not drawn)	inactive	-0.0722
CC1=CC(C)C2C(=O)N(c3ccccc3)NC(=O)C2C1 (stereo not drawn)	inactive	6.7
CCc1c(C(C)S(=O)(=O)c2ccc(C)cc2)[nH]c(=O)n1-c1ccc(C)cc1 (stereo not drawn)	29.1 µM (active)	-0.34
O=C(Cc1ccccc1)NC(NC(=S)Nc1cc(Cl)ccc1Cl)C(Cl)(Cl)Cl (stereo not drawn)	inactive	-5.82
O=S(=O)(Nc1ccc2cn[nH]c2c1)c1ccc(Cl)cc1	inactive	
O=c1c2cnn(-c3ccccc3)c2ncn1Cc1ccccc1	inactive	-12.8

Compound	Potency	cell number change [%]
O=C(COC(=O)C1CCN(c2ccc(C(F)(F)F)cn2)CC1)NCc1ccc(Cl)cc1Cl	inactive	7.81
COC(=O)NNC(=O)c1ccccc1OC	inactive	-18.2
CCOC(=O)Cc1nnc(NC(=O)CSc2ccc(C)cc2)s1	inactive	10.4
CC1CCCCN1S(=O)(=O)c1ccc2c(c1)CCN2C(=O)C1CCC1 (stereo not drawn)	inactive	0.0968
COCCC(=O)NC12CC3CC(CC(C3)C1)C2	inactive	-7.91
CCn1cc([N+](=O)[O-])c(C(=O)N2CCCC2)n1	29.1 µM (active)	-10.5
COc1cccc(-c2ncc3ccccc3c2COC(=O)c2ccc(Br)cc2)c1	inactive	2.33
O=C(/C=C/Nc1ccc(Br)cn1)c1cccc(OC(F)F)c1	inactive	16.6
COc1ccnc(Oc2cc(Cl)cc(Cl)c2)c1C#N	inactive	16.7
O=[N+]([O-])c1cccc(S(=O)(=O)NCCc2ccccc2)c1	inactive	-15.1
COC(=O)c1cccc(C23CC4(C2)[C@H](CN(Cc2cccnc2)[C@@H]4c2ccccc2)C3c2ccc(Cl)nc2)c1 (stereo partly drawn)	inactive	17.9
COc1ccc(-n2c(C)cc(/C=C3\SC(=S)N(Cc4ccco4)C3=O)c2C)cc1	inactive	-10.6
CCCCOc1cccc(C(=O)O)c1	inactive	-9.86
O=C(NCCN1C(=O)S/C(=C\c2ccc(Cl)cc2Cl)C1=O)C1=COCCO1	20.6 µM (active)	
COc1cccc(NC(=O)CCNS(=O)(=O)c2ccc3c(c2)CC(C)N3C(=O)C2CC2)c1 (stereo not drawn)	inactive	4.78
CCOc1cccc2cc(C(=O)N3CC(C)OC(C)C3)c(=O)oc12 (stereo not drawn)	inactive	-8.03
CCS(=O)(=O)N1Cc2ccccc2CC1C(=O)Nc1ccc(C)cc1 (stereo not drawn)	inactive	
CS(=O)(=O)c1ccccc1C(=O)Nc1cccc(-c2nc3ccccc3o2)c1	13 µM (active)	-20.6
Cc1ccc(-c2ccccc2NC(=O)CS(=O)CC(=O)Nc2ccc(C)c(Cl)c2)o1 (stereo not drawn)	23.1 µM (active)	-13
O=[N+]([O-])c1ccc2nc(C(O)C(O)c3nc4ccc([N+](=O)[O-])cc4[nH]3)[nH]c2c1 (stereo not drawn)	inactive	22.3
O=C(NCCN1CCOCC1)c1sc2cc(Cl)ccc2c1Cl	4.61 µM (active)	-3.15

Compound	Potency	cell number change [%]
COc1ccc(S(=O)(=O)N2CCCC(C(=O)N3CCCCCC3)C2)cc1 (stereo not drawn)	inactive	
Cc1sc2nc(CN3CCOCC3)[nH]c(=O)c2c1-c1ccccc1	inactive	-18.1
Cc1ccc(C(=O)CCC(=O)OCc2nnc(-c3ccccc3)o2)cc1	inactive	
CCCNC(=O)Cn1c(=O)n(CC(=O)N2CCCCC2)c(=O)c2sccc21	inactive	-0.943
Cc1ccc(-n2c(C)cc(/C=N/NC(=O)c3ccncc3)c2C)cc1	inactive	
COc1ccc(CC(=O)NNC(=O)c2ccco2)cc1OC	inactive	-12.7
CC(=O)N1N=C(c2cccc(NS(=O)(=O)c3ccc(C)cc3)c2)CC1c1ccco1 (stereo not drawn)	inactive	-6.11
CS(=O)(=O)N1CCC(C(=O)NCC2CCCO2)CC1 (stereo not drawn)	2.31 µM (active)	-2.74
O=S(=O)(NCc1ccccc1)c1ccc(-n2cccn2)cc1	inactive	-18
COc1ccc(NC(=O)c2ccccc2N2C(=O)C3C4C=CC(C5CC45)C3C2=O)c(OC)c1 (stereo not drawn)	inactive	-15.3
CC(=O)c1cccc(NC(=O)c2ccccc2OCc2ccc(F)cc2)c1	inactive	17.5
CC1(OC(=O)CCc2ccccc2)C(=O)C=C2C=C(c3ccc(C#N)cc3)N(C3CCCCC3)C=C2C1=O (stereo not drawn)	inactive	20.5
Cc1ccc(C)c(S(=O)(=O)N2CCN(C(=O)c3cccn3C)CC2)c1	inactive	-13.9
Cn1c(C(=O)NCc2ccccc2)cc2oc3ccccc3c21	inactive	12.4
O=c1cc(NCc2ccco2)[nH]c(=O)n1-c1ccc(Br)cc1	inactive	-12.2
CCOC(=O)C1CCN(C(=O)C(CCSC)NC(=O)COc2ccccc2)CC1 (stereo not drawn)	inactive	22.1
O=c1[nH]ncc(N2CCN(Cc3ccccc3)CC2)c1Cl	inactive	12.7
CCNC(=S)N1CCc2cc(OC)c(OC)cc2C1COc1ccccc1OC (stereo not drawn)	11.6 µM (active)	-25.8
CCOC(=O)N1CCN(S(=O)(=O)N2CCCC(C(=O)NCCc3ccc(OCC)c(OCC)c3)C2)CC1 (stereo not drawn)	4.61 µM (active)	
